Compounds with a hit are over-represented: about 8% of the library has one in this group of screens.
KB-V1 MDR tox – qHTS assay for MDR1-selective chemotherapeutics: Primary screen using the drug-selected MDR subline cells KB-V1; Potency, µM (doses to about 46.1 µM), most hits filed as cytotoxic; hit rate 3.4% among 400,000; KB-V1 MDR cells viability, CellTiter-Glo, 72 h; further: nearly all actives have a fitted effect of over 60% in size
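Potencies derive from concentration-effect curves fitted to normalized luminescence (CellTiter-Glo) of KB-V1 cells treated for 72 h at 37 degrees C in phenol-red-free DMEM containing 10% FBS.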
MCF10A rereplic – A quantitative high throughput screen for small molecules that induce DNA re-replication in MCF 10a normal breast cells; AID 624296, 2012; Potency, µM (highest dose often 46.1 µM), most hits filed as activators; hit rate 2.9% among 350,000; MCF 10A DNA re-replication, Hoechst nuclear intensity, 48 h; further: nearly all actives have a fitted effect of over 50% in size
HT1080 IDH1KD tx – qHTS for induction of synthetic lethality in tumor cells producing 2HG: qHTS for the HT-1080-IDH1KD cell line | HT-1080 IDH1 knockdown viability, ATP luminescence, 48 h | Potency, µM (highest dose often 46.1 µM), hits mostly cytotoxic | hit rate 2% among 360,000 | AID 686971, 2013
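After a 2 h attachment period, IDH1KD HT-1080 cells took pin-transferred compound for 48 h at 37 °C; ATP-based luminescence after 10 min room-temperature reagent incubation reported viability.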
HT1080-NT tox – qHTS for induction of synthetic lethality in tumor cells producing 2HG: qHTS for the HT-1080-NT fibrosarcoma cell line; HT-1080-NT fibrosarcoma viability, CellTiter-Glo ATP luminescence, 48 h; Potency, µM (doses to about 46.1 µM), most hits filed as cytotoxic; hit rate 1.6% among 360,000; AID 686970, 2013;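 further: NT is the 2HG producing partner of a matched IDH1 knockdown line; nearly all actives have a fitted effect of over 55% in size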
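Viability of the 2HG-overproducing fibrosarcoma line after 48 hours of compound exposure at 37 degrees C was determined by luminescence with CellTiter-Glo, and concentration-effect curves were then fitted and categorized.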
KB-3-1 tox – qHTS assay for MDR1-selective chemotherapeutics: Primary screen using the parental adenocarcinoma cell KB-3-1 | KB-3-1 viability, CellTiter-Glo ATP luminescence, 72 h | Potency, µM (top dose mostly 46.1 µM), usual class: cytotoxic | hit rate 1.4% among 400,000 | AID 1347075, 2019; further: nearly all actives have a fitted effect of over 60% in size
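KB-3-1 parental drug-naive adenocarcinoma cells in DMEM/10% FBS, incubated 72 h at 37 C with pin-transferred compounds across a concentration series. Viability by CellTiter-Glo luminescence; concentration-response curves fitted after normalization.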
SW480 rerep – A quantitative high throughput screen for small molecules that induce DNA re-replication in SW480 colon adenocarcinoma cells. Potency, µM (titrated, usually from 46.1 µM), most hits filed as activators. AID 624297, 2012. hit rate 1.8% among 340,000. SW480 DNA re-replication, Hoechst DNA content imaging, 48 h; further: nearly all actives have a fitted effect of over 55% in size
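Cells (250 per well) received 23 nL compound or DMSO by pin tool and were kept 48 hr at 37 C, 5% CO2. Nuclei were then stained with Hoechst for 40 min and scanned for DNA content.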
Hits are given with their value; . = inactive; ? = inconclusive; / = not tested or not shown; ! = a repeat was not active; [ ] = dose if it differs, or a comment. The call rests on the fitted dose curve; in most records, active means well fitted curve in the direction sought with a large enough effect; inconclusive means small, poorly fitted or top-dose-only effect, or another doubt; inactive means no such curve, though single readings can be large; an effect the other way counts as inactive or inconclusive.

SMILES | KB-V1 MDR tox | MCF10A rereplic | HT1080 IDH1KD tx | HT1080-NT tox | KB-3-1 tox | SW480 rerep
OB(O)c1cc2ccccc2o1 | . | / | / | / | ? | /
CC(=O)c1ccc(S(=O)(=O)N2CCn3cccc3C2c2ccc(F)c(F)c2)cc1 (stereo not drawn) | . | / | / | / | . | /
COc1cc(C(=O)NCCNc2nc3c(C)c(C)ccc3cc2C#N)cc(OC)c1OC | . | 21µM | . | . | . | ?
C#C[C@@]1(O)CC[C@@H]2[C@@H]3CCC4=C(CCC(=O)C4)[C@H]3CC[C@]21C | / | . | / | / | / | .
O=C(NCCN1C(=O)S/C(=C\c2ccccc2F)C1=O)C1=COCCO1 | 9.2µM | 2.59µM | 11.6µM | ? | ? | 4.11µM
CCCOC(=O)c1cccc(NC(=O)COc2ccc([N+](=O)[O-])cc2)c1 | ? | . | ? | . | . | .
CCOC(=O)[C@]12CCC=C1N(Cc1cccc3ccccc13)C(=O)[C@H](CC(=O)NCc1ccc(C)o1)C2 | 12µM | / | ? | ? | . | /
CCN1C/C(=C/c2cccc([N+](=O)[O-])c2)C(=O)/C(=C/c2cccc([N+](=O)[O-])c2)C1 | ? | 0.82µM | 3.26µM | 4.11µM | . | 3.66µM
O=C(CCN1CCc2ccccc2CC1)c1ccc2c(c1)OCCO2 | ? | 1.3µM | . | . | . | 13µM
COc1ccc(N2CC(C(=O)N/N=C/c3ccc([N+](=O)[O-])cc3)CC2=O)cc1 (stereo not drawn) | . | . | . | . | . | .
Cc1ccc(S(=O)(=O)N2CCN(C(=O)CN3CCc4ccccc4C3)CC2)cc1 | 4.1µM | . | . | . | . | .
O=C(Nc1cccc(S(=O)(=O)N2CCCCC2)c1)c1ccc([N+](=O)[O-])o1 | ? | 16µM | 5.2µM | 10µM | ? | 6.5µM
Cc1c(C(=O)NCc2cccc([N+](=O)[O-])c2)sc(=O)n1Cc1ccc(C(C)C)cc1 | 9.2µM | / | . | . | ? | /
CN(CC(=O)NC1CCN(Cc2ccccc2)CC1)S(=O)(=O)c1ccc(Cl)cc1 | . | . | . | . | . | .
C=C1CC(C(=O)N/N=C/c2ccc(O)cc2)C1 | . | . | . | . | . | 16.4µM
CCOC(=O)c1c(NC(N)=O)sc(C)c1C | ? | . | . | . | . | .
CC12CCC(C(=O)Nc3ccccc3Cl)([C@H](Br)C1=O)C2(C)C (stereo partly drawn) | . | ? | . | . | . | .
Cc1nn(Cc2ccccc2)c(C)c1NC(=O)CCCn1nc(C)c([N+](=O)[O-])c1C | 23.1µM | . | . | . | . | .
Cc1ccc(CNC(=O)/C=C/c2ccc(S(=O)(=O)N3CCOCC3)cc2)cc1 | . | ? | . | . | . | 0.82µM
c1cnc(N2CCN(c3ncc4c(n3)CCNC4)CC2)nc1 | . | / | / | / | . | /
CCOC(=O)c1c(-c2ccc(OC)cc2)oc2ccc(O)cc12 | ? | ? | ? | ? | . | .
CN1CCN(CC(=O)Nc2ccccc2Oc2ccccc2)CC1 | . | . | . | . | . | .
COCCN(C(=S)Nc1cccc(C)c1)C(C)c1cccs1 (stereo not drawn) | . | . | . | . | . | .
CCCC1=C(C(=O)OCC)C(c2ccc(OC)c(CSc3ccccn3)c2)C(C#N)=C(N)O1 (stereo not drawn) | 21µM | ? | . | . | . | .
O=C1NC(=O)/C(=C/c2ccccc2Oc2ccc(Cl)cc2)S1 | . | ? | . | . | . | .
SMILES | KB-V1 MDR tox | MCF10A rereplic | HT1080 IDH1KD tx | HT1080-NT tox | KB-3-1 tox | SW480 rerep
Cc1cn2c(=O)cc(COc3ccc(NC(=O)c4ccccc4C)cc3)nc2s1 | . | / | / | / | . | /
COc1ccc(/C=C\C(=O)CC(O)(c2ccccc2)C(F)(F)F)cc1 (stereo not drawn) | ? | . | 11µM | ? | . | .
Cc1ccc(-n2nc3c(N4CCC(C(=O)NCCc5cccs5)CC4)nnc(C)c3c2C)cc1 | . | ? | 16µM | ? | . | ?
Cc1cc(NC(=O)CSc2nc(-c3ccco3)cc(C(F)(F)F)n2)n(-c2ccccc2)n1 | 4.1µM | 10µM | ? | ? | 5.8µM | ?
O=C(COc1ccccc1O)NNc1ccccc1 | ? | . | 3.26µM | 2.31µM | ? | .
COc1ccc(Cc2nn3c(-c4ccccc4OC)nnc3s2)cc1 | ? | . | . | . | . | .
Cn1ccnc1C(OC(=O)c1ccc(Cl)cc1)C(F)(F)F (stereo not drawn) | . | . | . | . | . | .
COC(=O)c1sc(N2C(=O)c3oc4ccccc4c(=O)c3C2c2cccs2)nc1C (stereo not drawn) | ? | ? | . | . | 18.4µM | .
COc1ccc(OC)c(N=c2oc3cc(O)ccc3cc2C(N)=O)c1 | ? | 16µM | . | . | ? | 18µM
CC(C)(C)NC(=O)C(c1ccnc2ccccc12)n1c(=O)c(-c2cc3ccccc3[nH]2)nc2ccccc21 (stereo not drawn) | ? | / | 23µM | 21µM | ? | /
CCN(Cc1nc2cc(Cl)ccc2c(=O)[nH]1)C(=O)c1nn(C)c(=O)c2ccccc12 | 18µM | . | . | . | . | .
S=C1NC=NC2N=CNC12 (stereo not drawn) | / | . | / | / | / | ?
C#CCOc1ccc(C2C3=C(COC3=O)Nc3cc4c(cc32)OCO4)cc1OC (stereo not drawn) | 4.6µM | ? | 0.092µM | 0.046µM | ? | 0.52µM
Cc1ccccc1Cn1c(=N)n(CC(O)c2ccco2)c2ccccc21 (stereo not drawn) | ? | . | ? | ? | . | .
CCn1c(COc2ccc(OC)cc2)nc2ccccc21 | ? | . | . | . | . | .
COc1ccc(/C=C/c2ccc3ccccc3n2)cc1OC | . | / | / | / | ? | /
CCOC(=O)/C(=N\Nc1ncnc2ccccc12)c1ccc(OC)cc1 | . | . | . | . | . | .
Cc1ccc(O)c(Nc2c3ccccc3nc3ccccc23)c1 | . | ? | 16.4µM | 23.1µM | . | ?
Cc1cnc(C(=O)N2CCc3c([nH]c4ccccc34)C2c2ccc(F)cc2)cn1 (stereo not drawn) | . | . | . | . | ? | .
Cc1ccccc1OCc1nc2ccccc2c(=O)n1/N=C/c1cn[nH]c1-c1ccc(Br)cc1 | 7.3µM | ? | . | . | ? | ?
Cc1occc1C(=O)N1CCN(S(=O)(=O)c2ccccc2)CC1 | / | . | . | . | / | .
CCCCc1ccc(NC(=O)Nc2cnccn2)cc1 | ? | . | ? | ? | 11.6µM | ?
